According to PMC7862700, “An all-to-all approach to the identification of sequence-specific readers for epigenetic DNA modifications on cytosine”:

Columns and labels:
Experiment in all cases: DAPPL (digital affinity profiling via proximity ligation, sequencing); 10 mM Tris-HCl pH 7.5, 50 mM NaCl, 1 mM DTT, 4% glycerol, room temperature, 30 min; GST-TFs on glutathione beads, 16-mer random dsDNA library, 0.1% formaldehyde crosslink after washing; high values mean tight binding
FLI1 = target: T1, FLI1 (Homo sapiens, UniProt Q01543 1-452); conditions: protein: recombinant; tags: N-terminal GST; dsDNA, one strand shown
T1 sequence: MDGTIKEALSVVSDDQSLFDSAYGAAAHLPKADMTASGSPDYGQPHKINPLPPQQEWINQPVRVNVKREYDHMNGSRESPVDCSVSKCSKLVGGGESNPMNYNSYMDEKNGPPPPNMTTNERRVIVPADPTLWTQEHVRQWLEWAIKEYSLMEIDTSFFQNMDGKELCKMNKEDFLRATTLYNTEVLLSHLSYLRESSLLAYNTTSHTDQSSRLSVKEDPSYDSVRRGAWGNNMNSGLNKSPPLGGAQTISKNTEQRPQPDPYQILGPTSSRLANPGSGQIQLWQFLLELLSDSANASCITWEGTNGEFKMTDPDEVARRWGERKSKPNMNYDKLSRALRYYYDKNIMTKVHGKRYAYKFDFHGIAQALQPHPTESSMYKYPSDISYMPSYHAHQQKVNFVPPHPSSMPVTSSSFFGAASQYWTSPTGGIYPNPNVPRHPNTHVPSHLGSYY
Procedure, shortened: (§1)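 Binding signal is given per hexamer as its read frequency for a factor divided by its frequency in the tag-only sample. GST-fused human transcription factors were expressed in yeast, captured on glutathione beads, barcoded with DNA and pooled with that sample, then incubated with 200 nmole of a 16-mer random double-stranded DNA library in Tris/NaCl/DTT/glycerol buffer for 30 min at room temperature. The pools were then washed, crosslinked, proximity-ligated, amplified by PCR and sequenced on an Illumina NextSeq500.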

ELK1 = target: T2, ELK1 (Homo sapiens, UniProt P19419 1-428); conditions: protein: recombinant; tags: N-terminal GST; dsDNA, one strand shown
T2 sequence: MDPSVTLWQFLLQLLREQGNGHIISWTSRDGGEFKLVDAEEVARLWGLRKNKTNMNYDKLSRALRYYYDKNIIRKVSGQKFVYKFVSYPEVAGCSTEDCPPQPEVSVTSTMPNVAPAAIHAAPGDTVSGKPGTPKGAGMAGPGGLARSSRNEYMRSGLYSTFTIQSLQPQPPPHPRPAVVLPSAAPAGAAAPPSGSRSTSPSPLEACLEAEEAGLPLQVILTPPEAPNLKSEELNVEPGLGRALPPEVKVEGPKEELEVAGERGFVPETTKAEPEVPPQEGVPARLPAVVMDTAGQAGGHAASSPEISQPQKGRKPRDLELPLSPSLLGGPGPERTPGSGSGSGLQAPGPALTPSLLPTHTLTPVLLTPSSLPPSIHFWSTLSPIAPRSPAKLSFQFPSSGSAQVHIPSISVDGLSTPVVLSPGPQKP
Procedure, shortened: as §1

GABPA = target: T3, GABPA (Homo sapiens, UniProt Q06546 1-454); conditions: protein: recombinant; tags: N-terminal GST; dsDNA, one strand shown
T3 sequence: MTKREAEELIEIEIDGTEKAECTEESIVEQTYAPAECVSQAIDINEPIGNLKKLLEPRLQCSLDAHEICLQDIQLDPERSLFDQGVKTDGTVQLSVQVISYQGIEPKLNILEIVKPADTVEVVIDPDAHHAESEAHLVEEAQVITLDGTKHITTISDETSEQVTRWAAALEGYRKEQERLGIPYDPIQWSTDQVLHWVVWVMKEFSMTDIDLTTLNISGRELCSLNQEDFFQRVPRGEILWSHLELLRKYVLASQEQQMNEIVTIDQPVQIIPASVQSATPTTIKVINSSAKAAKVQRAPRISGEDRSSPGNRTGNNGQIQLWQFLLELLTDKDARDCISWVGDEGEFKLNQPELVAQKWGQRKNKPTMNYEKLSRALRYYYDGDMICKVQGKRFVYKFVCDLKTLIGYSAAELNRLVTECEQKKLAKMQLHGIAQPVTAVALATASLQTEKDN
Procedure, shortened: as §1

ERG = target: T4, ERG (Homo sapiens, UniProt P11308 1-479); conditions: protein: recombinant; tags: N-terminal GST; dsDNA, one strand shown
T4 sequence: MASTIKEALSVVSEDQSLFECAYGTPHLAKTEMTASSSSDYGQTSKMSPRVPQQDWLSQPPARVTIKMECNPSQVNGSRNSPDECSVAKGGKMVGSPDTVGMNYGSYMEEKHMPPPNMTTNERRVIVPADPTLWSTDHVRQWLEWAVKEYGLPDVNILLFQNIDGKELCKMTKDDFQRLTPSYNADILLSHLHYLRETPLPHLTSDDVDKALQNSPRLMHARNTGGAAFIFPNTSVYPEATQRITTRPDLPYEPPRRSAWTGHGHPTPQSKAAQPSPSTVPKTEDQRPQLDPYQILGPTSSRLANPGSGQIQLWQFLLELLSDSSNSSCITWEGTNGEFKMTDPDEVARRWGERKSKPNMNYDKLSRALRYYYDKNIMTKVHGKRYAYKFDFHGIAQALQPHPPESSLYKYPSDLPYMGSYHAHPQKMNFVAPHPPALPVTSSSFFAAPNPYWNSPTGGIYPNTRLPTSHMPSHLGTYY
Procedure, shortened: as §1

ELF1 = ELF1 (Homo sapiens, UniProt P32519 1-619); conditions: protein: recombinant; tags: N-terminal GST; dsDNA, one strand shown
Procedure, shortened: as §1

EHF = target: T5, EHF (Homo sapiens, UniProt Q9NZC4 1-300); conditions: protein: recombinant; tags: N-terminal GST; dsDNA, one strand shown
T5 sequence: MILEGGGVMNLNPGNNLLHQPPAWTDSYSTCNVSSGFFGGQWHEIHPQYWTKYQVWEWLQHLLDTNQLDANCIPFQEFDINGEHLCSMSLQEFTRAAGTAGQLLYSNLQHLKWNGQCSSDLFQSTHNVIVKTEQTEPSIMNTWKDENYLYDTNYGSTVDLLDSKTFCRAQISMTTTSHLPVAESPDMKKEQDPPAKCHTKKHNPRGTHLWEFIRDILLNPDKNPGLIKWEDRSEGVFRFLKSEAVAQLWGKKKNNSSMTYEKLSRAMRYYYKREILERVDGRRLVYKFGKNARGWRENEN
Procedure, shortened: as §1

SPI1 = SPI1 (Homo sapiens, UniProt P17947 1-270); conditions: protein: recombinant; tags: N-terminal GST; dsDNA, one strand shown
Procedure, shortened: as §1

SPIB = SPIB (Homo sapiens, UniProt Q01892 1-262); conditions: protein: recombinant; tags: N-terminal GST; dsDNA, one strand shown
Procedure, shortened: as §1

ELK3 = target: T6, ELK3 (Homo sapiens, UniProt P41970 1-407); conditions: protein: recombinant; tags: N-terminal GST; dsDNA, one strand shown
T6 sequence: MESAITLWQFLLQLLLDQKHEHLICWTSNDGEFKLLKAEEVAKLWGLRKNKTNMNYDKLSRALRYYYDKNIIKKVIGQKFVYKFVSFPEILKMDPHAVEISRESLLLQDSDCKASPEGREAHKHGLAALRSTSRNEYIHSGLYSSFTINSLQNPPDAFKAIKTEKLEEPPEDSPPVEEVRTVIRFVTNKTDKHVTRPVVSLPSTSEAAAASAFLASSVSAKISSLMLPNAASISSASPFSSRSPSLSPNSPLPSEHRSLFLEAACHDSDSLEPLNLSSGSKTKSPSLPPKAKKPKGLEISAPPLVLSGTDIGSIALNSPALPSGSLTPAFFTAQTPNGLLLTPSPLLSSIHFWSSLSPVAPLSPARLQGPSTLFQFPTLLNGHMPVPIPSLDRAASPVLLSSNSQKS
Procedure, shortened: as §1

FEV = target: T7, FEV (Homo sapiens, UniProt Q99581 1-238); conditions: protein: recombinant; tags: N-terminal GST; dsDNA, one strand shown
T7 sequence: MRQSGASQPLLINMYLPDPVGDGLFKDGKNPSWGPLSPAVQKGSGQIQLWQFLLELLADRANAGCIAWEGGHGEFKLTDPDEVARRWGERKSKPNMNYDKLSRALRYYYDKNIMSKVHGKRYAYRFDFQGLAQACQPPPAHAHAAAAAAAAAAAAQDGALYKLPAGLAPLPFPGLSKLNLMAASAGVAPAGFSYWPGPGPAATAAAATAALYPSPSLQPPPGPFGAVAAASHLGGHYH
Procedure, shortened: as §1

ETV5 = ETV5 (Homo sapiens, UniProt P41161 1-510); conditions: protein: recombinant; tags: N-terminal GST; dsDNA, one strand shown
Procedure, shortened: as §1

HSF1 = HSF1 (Homo sapiens, UniProt Q00613 1-529); conditions: protein: recombinant; tags: N-terminal GST; chain copies: 3; dsDNA, one strand shown
Procedure, shortened: as §1

SPIC = target: T8, SPIC (Homo sapiens, UniProt Q8N5J4 1-248); conditions: protein: recombinant; tags: N-terminal GST; dsDNA, one strand shown
T8 sequence: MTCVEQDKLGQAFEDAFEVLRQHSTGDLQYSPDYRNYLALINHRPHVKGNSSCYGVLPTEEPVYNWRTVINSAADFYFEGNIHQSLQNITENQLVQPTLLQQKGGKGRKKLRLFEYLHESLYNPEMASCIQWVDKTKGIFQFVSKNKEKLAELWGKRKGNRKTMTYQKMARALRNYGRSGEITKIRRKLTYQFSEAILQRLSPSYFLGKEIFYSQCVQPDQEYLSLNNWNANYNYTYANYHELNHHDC
Procedure, shortened: as §1

ELF4 = ELF4 (Homo sapiens, UniProt Q99607 1-663); conditions: protein: recombinant; tags: N-terminal GST; dsDNA, one strand shown
Procedure, shortened: as §1

ELK4 = target: T9, ELK4 (Homo sapiens, UniProt P28324-2 1-405); conditions: protein: recombinant; tags: N-terminal GST; dsDNA, one strand shown
T9 sequence: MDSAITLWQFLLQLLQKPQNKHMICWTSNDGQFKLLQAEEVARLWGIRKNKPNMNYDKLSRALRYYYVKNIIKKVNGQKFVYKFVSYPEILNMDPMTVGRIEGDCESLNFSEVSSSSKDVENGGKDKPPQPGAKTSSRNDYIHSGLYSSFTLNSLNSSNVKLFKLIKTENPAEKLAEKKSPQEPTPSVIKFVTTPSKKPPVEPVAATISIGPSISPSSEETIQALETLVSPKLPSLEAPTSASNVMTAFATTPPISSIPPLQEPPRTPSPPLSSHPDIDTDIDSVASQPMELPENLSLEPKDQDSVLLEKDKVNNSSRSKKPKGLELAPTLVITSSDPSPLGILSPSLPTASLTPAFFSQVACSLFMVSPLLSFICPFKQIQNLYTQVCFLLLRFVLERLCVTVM
Procedure, shortened: as §1

ETV2 = target: T10, ETV2 (Homo sapiens, UniProt O00321 1-342); conditions: protein: recombinant; tags: N-terminal GST; dsDNA, one strand shown
T10 sequence: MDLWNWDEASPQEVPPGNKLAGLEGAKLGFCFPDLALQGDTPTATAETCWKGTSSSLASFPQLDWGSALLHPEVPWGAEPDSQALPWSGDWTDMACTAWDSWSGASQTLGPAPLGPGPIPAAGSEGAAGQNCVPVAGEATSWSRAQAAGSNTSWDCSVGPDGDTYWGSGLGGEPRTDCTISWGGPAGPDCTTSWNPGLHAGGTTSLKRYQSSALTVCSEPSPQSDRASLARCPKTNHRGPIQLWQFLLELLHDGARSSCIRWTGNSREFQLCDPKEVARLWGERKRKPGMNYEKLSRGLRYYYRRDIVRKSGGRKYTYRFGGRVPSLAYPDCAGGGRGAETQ
Procedure, shortened: as §1

ELF3 = target: T11, ELF3 (Homo sapiens, UniProt P78545 1-371); conditions: protein: recombinant; tags: N-terminal GST; dsDNA, one strand shown
T11 sequence: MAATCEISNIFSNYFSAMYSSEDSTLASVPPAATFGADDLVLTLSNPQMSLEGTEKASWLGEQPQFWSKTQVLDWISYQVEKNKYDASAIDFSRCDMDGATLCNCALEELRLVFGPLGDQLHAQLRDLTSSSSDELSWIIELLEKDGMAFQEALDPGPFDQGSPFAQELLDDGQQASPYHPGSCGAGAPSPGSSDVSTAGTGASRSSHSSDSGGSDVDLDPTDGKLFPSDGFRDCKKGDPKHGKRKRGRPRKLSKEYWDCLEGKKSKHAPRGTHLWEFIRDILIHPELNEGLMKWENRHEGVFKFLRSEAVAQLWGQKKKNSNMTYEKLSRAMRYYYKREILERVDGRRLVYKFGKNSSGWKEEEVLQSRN
Procedure, shortened: as §1

CRX = CRX (Homo sapiens, UniProt O43186 1-299); conditions: protein: recombinant; tags: N-terminal GST; dsDNA, one strand shown
Procedure, shortened: as §1

ETV1 = ETV1 (Homo sapiens, UniProt P50549 1-477); conditions: protein: recombinant; tags: N-terminal GST; dsDNA, one strand shown
Procedure, shortened: as §1

Sequence of ETV5 (P41161 whole entry): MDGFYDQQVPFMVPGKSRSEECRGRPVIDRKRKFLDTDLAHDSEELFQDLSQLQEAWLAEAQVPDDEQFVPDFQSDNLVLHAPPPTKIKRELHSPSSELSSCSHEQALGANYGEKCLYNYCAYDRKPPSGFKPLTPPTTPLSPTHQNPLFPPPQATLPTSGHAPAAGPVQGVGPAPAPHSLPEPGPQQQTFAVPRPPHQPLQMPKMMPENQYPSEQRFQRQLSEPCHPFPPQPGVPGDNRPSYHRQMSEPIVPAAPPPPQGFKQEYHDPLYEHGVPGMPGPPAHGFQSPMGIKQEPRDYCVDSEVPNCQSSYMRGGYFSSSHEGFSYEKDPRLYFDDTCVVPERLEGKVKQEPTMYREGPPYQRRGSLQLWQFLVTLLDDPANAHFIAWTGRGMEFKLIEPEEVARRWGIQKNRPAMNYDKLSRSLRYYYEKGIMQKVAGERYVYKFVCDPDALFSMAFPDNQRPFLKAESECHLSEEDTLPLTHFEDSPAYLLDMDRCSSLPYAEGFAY
Sequence of ETV1 (P50549 whole entry): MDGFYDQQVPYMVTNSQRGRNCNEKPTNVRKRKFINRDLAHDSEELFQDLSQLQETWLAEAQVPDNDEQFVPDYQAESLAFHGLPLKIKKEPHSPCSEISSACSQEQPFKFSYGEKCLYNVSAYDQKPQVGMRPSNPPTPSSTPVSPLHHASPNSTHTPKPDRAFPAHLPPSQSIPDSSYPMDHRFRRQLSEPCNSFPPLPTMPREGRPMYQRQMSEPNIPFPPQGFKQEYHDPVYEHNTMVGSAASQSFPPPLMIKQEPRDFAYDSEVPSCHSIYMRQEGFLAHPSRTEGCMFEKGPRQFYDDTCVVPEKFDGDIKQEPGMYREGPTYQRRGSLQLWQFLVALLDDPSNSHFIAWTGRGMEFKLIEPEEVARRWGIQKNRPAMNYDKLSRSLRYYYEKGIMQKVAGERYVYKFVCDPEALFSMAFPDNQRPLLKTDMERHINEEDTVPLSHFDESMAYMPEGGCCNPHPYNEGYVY
Sequence of CRX (O43186 whole entry): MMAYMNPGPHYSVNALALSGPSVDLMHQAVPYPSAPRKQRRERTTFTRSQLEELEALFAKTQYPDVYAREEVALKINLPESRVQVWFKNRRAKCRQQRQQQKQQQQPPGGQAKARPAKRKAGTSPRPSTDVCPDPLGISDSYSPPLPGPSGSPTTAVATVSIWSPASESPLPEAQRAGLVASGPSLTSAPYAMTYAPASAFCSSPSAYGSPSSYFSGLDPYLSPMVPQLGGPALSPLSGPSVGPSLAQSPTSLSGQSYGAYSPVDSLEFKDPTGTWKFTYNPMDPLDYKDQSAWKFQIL
Sequence of ELF1 (P32519 whole entry): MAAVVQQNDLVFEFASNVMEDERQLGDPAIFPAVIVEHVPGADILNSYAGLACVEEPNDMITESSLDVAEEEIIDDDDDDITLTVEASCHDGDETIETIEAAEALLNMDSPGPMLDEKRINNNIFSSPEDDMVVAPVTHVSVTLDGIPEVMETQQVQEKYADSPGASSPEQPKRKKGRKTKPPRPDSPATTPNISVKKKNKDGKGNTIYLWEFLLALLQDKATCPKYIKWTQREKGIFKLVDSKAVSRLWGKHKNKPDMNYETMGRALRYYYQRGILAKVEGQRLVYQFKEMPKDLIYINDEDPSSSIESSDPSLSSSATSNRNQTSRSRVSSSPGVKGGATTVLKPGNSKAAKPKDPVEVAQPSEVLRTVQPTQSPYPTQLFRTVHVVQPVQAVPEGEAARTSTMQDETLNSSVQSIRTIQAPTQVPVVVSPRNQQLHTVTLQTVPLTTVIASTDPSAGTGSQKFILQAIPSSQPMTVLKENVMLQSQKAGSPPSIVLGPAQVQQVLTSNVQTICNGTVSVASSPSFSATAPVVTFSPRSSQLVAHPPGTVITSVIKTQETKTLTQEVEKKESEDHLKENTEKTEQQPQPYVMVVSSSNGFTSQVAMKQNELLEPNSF
Sequence of ELF4 (Q99607 whole entry): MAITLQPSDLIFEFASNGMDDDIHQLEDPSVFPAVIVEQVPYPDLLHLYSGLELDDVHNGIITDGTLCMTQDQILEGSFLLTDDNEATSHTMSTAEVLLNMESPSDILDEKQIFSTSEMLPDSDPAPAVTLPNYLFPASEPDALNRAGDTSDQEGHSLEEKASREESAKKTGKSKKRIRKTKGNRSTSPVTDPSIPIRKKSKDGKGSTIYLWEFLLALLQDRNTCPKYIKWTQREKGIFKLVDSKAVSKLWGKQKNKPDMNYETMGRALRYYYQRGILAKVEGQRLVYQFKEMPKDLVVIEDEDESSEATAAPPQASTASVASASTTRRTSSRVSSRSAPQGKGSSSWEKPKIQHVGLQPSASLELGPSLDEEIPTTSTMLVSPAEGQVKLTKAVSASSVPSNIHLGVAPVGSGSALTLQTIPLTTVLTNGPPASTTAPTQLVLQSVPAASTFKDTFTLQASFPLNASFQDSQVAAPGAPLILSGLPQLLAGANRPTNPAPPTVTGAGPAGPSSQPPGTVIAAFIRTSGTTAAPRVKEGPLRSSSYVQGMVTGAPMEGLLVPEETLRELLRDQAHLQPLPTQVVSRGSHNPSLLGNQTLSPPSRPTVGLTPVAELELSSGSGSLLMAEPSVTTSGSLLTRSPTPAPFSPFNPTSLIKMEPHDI
Sequence of SPIB (Q01892 whole entry): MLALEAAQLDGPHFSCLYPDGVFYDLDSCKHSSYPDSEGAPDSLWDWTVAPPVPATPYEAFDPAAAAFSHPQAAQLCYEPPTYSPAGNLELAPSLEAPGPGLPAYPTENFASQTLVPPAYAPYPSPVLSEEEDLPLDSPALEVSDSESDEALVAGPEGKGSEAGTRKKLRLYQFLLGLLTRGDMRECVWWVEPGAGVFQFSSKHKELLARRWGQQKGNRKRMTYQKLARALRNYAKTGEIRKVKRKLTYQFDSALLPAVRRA
Sequence of HSF1 (Q00613 whole entry): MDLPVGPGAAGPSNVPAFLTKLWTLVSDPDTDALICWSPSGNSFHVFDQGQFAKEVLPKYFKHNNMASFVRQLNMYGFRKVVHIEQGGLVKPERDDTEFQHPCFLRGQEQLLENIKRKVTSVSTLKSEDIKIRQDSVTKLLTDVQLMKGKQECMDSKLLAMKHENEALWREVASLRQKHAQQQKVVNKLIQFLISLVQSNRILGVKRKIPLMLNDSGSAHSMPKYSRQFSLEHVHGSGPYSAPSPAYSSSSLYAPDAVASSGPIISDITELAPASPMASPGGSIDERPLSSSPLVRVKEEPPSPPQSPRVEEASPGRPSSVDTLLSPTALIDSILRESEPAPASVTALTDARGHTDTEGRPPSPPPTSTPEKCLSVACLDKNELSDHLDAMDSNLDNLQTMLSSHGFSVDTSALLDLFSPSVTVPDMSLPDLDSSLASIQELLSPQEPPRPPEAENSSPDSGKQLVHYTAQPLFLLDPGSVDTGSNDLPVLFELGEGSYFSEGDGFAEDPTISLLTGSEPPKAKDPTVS

TTCTCA
binding signal (FLI1): 1.36 fold enrichment (6-mer frequency, TF over GST control) | binding signal (ELK1): 1.31 fold enrichment (6-mer frequency, TF over GST control) | binding signal (GABPA): 1.33 fold enrichment (6-mer frequency, TF over GST control) | binding signal (ERG): 1.26 fold enrichment (6-mer frequency, TF over GST control) | binding signal (ELF1): 1.29 fold enrichment (6-mer frequency, TF over GST control) | binding signal (EHF): 1.19 fold enrichment (6-mer frequency, TF over GST control) | binding signal (SPI1): 1.32 fold enrichment (6-mer frequency, TF over GST control) | binding signal (SPIB): 1.31 fold enrichment (6-mer frequency, TF over GST control) | binding signal (ELK3): 1.27 fold enrichment (6-mer frequency, TF over GST control) | binding signal (FEV): 1.3 fold enrichment (6-mer frequency, TF over GST control) | binding signal (ETV5): 1.33 fold enrichment (6-mer frequency, TF over GST control) | binding signal (HSF1): 1.65 fold enrichment (6-mer frequency, TF over GST control) | binding signal (SPIC): 1.5 fold enrichment (6-mer frequency, TF over GST control) | binding signal (ELF4): 1.27 fold enrichment (6-mer frequency, TF over GST control) | binding signal (ELK4): 1.34 fold enrichment (6-mer frequency, TF over GST control) | binding signal (ETV2): 1.32 fold enrichment (6-mer frequency, TF over GST control) | binding signal (ELF3): 1.39 fold enrichment (6-mer frequency, TF over GST control) | binding signal (CRX): 1.34 fold enrichment (6-mer frequency, TF over GST control) | binding signal (ETV1): 1.35 fold enrichment (6-mer frequency, TF over GST control)
